Reference: the supplement of paper PMC13094657
± gives the standard deviation of the averaged measurements.

The compounds below were run on MDA-MB-231 (assay: kynurenine production, fold change vs DMSO IFNg/TNF control; higher = more kynurenine produced (less inhibition)). Settings: pre-treatment time: 18 h then 24 h IFNg/TNF.
In short: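 Fold change over cytokine-stimulated vehicle wells on the same plate is the measure used for kynurenine production, averaged across duplicate plates in the first screening round. MDA-MB-231 cells, seeded 24 h beforehand at 7 × 10^4/well in 96-well plates, were pre-treated 18 h with each natural product in 0.1% DMSO and stimulated 24 h at 37°C with IFNγ (1 U/ml) and TNF (6.25 ng/ml). Supernatants were read at 492 nm following trichloroacetic acid and p-dimethylaminobenzaldehyde treatment, against 0–100 μM standards.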

Structure (SMILES)	kynurenine production
CC(C)[C@]12CC(=O)[C@H](C)[C@H]1C2 [α-Thujone] (compound dose: 10 uM)	0.947 ± 0.21
CCCC(=O)O[C@@H]1[C@@H](C)[C@@]2(O)[C@@H](C=C(CO)C[C@]3(O)C(=O)C(C)=C[C@@H]23)[C@@H]2C(C)(C)[C@]12OC(=O)CCC [Phorbol 12,13-Dibutyrate] (compound dose: 10 uM)	0.781 ± 0.034
COc1ccc(CC2c3cc(OC)c(OC)cc3CCN2C)cc1OC (centres undefined) [Laudanosine] (compound dose: 10 uM)	0.52 ± 0.037
CC1=C(O)C(=O)C=C2C1=CC=C1[C@@]2(C)CC[C@@]2(C)[C@@H]3C[C@](C)(C(=O)O)CC[C@]3(C)CC[C@]12C [Tripterin] (compound dose: 10 uM)	0.119 ± 0.017
CN1C2CCC1CC(O)C2 (centres undefined) [Tropine] (compound dose: 10 uM)	0.902 ± 0.2
C[C@@H]1CC[C@@]2(OC1)O[C@H]1C[C@H]3[C@@H]4CC=C5C[C@@H](O[C@@H]6O[C@H](CO)[C@@H](O[C@@H]7O[C@@H](C)[C@H](O[C@@H]8O[C@@H](C)[C@H](O)[C@@H](O)[C@H]8O)[C@@H](O)[C@H]7O)[C@H](O)[C@H]6O[C@@H]6O[C@@H](C)[C@H](O)[C@@H](O)[C@H]6O)CC[C@]5(C)[C@H]4CC[C@]3(C)[C@H]1[C@@H]2C [Formosanin C] (compound dose: 10 uM)	0.125 ± 0.075
CCCCCCCCCCCCCC(=O)O[C@@H]1[C@@H](C)[C@@]2(O)[C@@H](C=C(CO)C[C@]3(O)C(=O)C(C)=C[C@@H]23)[C@@H]2C(C)(C)[C@]12OC(C)=O [Phorbol 12-Myristate 13-Acetate] (compound dose: 10 uM)	1.01 ± 0.21
C/C=C(\C)C(=O)N[C@@H](c1ccccc1)[C@@H](O)C(=O)O[C@H]1C[C@@]2(O)[C@@H](OC(=O)c3ccccc3)[C@@H]3[C@]4(OC(C)=O)CO[C@@H]4C[C@H](O)[C@@]3(C)C(=O)[C@H](OC(C)=O)C(=C1C)C2(C)C [Cephalomannine] (compound dose: 10 uM)	0.267 ± 0.06
CC(C)=CCCC(C)(O)C1CCC2(C)C1C(O)CC1C3(C)CCC(OC4OC(CO)C(O)C(O)C4O)C(C)(C)C3CCC12C [20(R)-Ginsenoside Rh2] (compound dose: 10 uM)	0.958 ± 0.21
